Reference: PubChem BioAssay AID504333 (National Center for Advancing Translational Sciences (NCATS), 2011)
Hit rate of the full screen: of about 360,000 compounds, about 16,000 (4.4%) were called active. A call without a number means that no potency is given here. About 9% were inconclusive and are not listed. The call rests on the fitted dose curve; in most records, active means well fitted inhibition curve with a large enough effect; inconclusive means small, poorly fitted or top-dose-only effect; inactive means no such curve, though single readings can be large or run the other way. The sample as a whole holds a higher share of actives than the screen did.

What follows are molecules tested against Bromodomain adjacent to zinc finger domain protein 2B (Homo sapiens) (UniProt Q9UIF8) (assay: qHTS Assay for Inhibitors of BAZ2B). Conditions: AlphaScreen BAZ2B-H3K14Ac peptide displacement; series mostly up to 114 µM.
Outline: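 BAZ2B 50 nM plus b-H3(5-23)K14Ac 50 nM, PBS pH 7.4/0.01% Tween-20, 30 min RT; compound added (max 110 uM), 30 min RT; streptavidin donor/Ni-chelate acceptor beads 10 ug/mL final, 20 min dark; AlphaScreen read.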
Further: nearly all actives have a fitted effect of over 60% in size.
Potency means the concentration at half of the fitted maximal effect.

Chain of Bromodomain adjacent to zinc finger domain protein 2B (Homo sapiens) (Q9UIF8 whole entry, looked up, the tested form may be a part): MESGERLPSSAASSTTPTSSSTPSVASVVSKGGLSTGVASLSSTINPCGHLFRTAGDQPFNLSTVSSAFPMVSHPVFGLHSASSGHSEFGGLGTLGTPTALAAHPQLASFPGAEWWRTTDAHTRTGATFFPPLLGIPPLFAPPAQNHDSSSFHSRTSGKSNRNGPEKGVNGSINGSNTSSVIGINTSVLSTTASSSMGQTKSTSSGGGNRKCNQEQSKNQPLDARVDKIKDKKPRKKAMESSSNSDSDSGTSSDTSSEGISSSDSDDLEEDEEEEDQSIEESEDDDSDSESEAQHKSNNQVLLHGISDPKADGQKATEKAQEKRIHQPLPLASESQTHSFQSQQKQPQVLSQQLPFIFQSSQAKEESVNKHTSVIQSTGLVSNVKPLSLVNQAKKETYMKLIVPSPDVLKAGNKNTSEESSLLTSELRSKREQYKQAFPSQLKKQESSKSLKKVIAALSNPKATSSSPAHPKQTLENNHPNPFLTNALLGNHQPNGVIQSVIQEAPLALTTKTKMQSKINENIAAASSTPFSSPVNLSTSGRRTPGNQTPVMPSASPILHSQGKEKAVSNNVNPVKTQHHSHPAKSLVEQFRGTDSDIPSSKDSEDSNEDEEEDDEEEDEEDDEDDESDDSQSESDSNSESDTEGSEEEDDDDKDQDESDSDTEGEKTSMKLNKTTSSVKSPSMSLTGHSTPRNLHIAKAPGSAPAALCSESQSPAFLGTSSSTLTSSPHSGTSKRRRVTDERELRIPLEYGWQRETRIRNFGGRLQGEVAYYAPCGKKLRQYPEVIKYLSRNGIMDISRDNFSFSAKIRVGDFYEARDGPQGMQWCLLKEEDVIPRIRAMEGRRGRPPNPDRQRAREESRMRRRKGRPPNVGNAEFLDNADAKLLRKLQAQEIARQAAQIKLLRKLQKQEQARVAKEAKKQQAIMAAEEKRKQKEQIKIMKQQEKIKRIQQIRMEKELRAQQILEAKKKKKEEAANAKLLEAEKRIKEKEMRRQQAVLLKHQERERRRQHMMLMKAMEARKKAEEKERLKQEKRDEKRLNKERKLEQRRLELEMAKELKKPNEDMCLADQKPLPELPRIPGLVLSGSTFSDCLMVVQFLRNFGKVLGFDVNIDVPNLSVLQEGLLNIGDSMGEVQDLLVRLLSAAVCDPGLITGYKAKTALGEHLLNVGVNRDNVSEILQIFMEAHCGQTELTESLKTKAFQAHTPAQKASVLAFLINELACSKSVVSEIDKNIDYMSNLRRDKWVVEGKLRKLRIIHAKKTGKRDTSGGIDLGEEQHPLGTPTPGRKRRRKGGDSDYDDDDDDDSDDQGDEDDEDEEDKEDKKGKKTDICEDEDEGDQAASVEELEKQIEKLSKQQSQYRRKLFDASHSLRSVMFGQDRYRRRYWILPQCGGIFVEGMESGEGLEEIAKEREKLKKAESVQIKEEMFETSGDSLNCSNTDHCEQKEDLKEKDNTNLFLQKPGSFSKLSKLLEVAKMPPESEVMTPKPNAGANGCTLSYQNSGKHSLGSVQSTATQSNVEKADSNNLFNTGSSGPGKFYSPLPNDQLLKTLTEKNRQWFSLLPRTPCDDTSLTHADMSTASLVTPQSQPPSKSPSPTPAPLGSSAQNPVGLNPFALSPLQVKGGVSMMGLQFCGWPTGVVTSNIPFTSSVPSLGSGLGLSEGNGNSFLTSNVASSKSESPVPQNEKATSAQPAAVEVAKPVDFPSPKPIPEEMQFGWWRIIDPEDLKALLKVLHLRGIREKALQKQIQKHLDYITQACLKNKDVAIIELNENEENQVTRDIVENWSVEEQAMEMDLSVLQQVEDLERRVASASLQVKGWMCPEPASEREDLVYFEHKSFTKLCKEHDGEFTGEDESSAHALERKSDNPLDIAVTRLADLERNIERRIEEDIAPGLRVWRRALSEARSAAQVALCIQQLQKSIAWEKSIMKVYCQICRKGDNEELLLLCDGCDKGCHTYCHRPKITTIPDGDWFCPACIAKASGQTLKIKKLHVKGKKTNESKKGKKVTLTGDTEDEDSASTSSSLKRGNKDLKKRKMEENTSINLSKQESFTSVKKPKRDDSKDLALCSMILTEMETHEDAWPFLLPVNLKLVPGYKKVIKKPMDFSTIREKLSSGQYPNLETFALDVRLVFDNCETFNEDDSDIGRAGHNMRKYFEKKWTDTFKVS

SMILES | Potency
COc1ccc(NC(=S)NCCN2CCC(C)CC2)cc1 | inactive
COc1ccc(Cl)cc1C(=O)Nc1ccc(N(C)C(C)=O)cc1 | inactive
COc1ccc(Cl)cc1NC(=O)CCn1c(=O)c2cccn2c2ccccc21 | inactive
COc1ccc(C(=O)N(Cc2ccc(N(C)C)cc2)C2CCS(=O)(=O)C2)cc1 (configuration not stated) | inactive
COc1ccc(S(=O)(=O)NCC(c2ccc(C)cc2)N2CCN(C)CC2)cc1OC (configuration not stated) | inactive
CC(=O)c1nn(-c2ccc(OC(F)(F)F)cc2)nc1Nc1ccccc1 | inactive
C=CCSc1nnc(N2C(=O)C(O)=C(C(=O)c3ccco3)C2c2ccc(F)cc2)s1 (configuration not stated) | 50.1 µM (active)
CCOc1cc(C(=O)Nc2nnc3n2CCS3)cc(OCC)c1OCC | inactive
COc1cccc(/C=C2/SC(=S)N(CC(=O)NC3C=CS(=O)(=O)C3)C2=O)c1 (configuration not stated) | inactive
c1ccc2sc(NN=C3CCCC3)nc2c1 | inactive
N#Cc1c(NC(=O)CSc2nc3ccccc3c(=O)n2Cc2ccco2)sc2c1CCCC2 | inactive
COc1ccc(N2CCN(c3ccc([N+](=O)[O-])cc3Cl)CC2)cc1 | 10 µM (active)
Cc1cc2oc(C(=O)N(Cc3ccc(Cl)cc3)Cc3ccco3)c(C)c2cc1Cl | inactive
CC(=O)c1ccc(N2CCN(C3C(=O)c4ccccc4N3C(C)=O)CC2)cc1 (configuration not stated) | inactive
CCCCN(C)c1nnc(NC(=O)Nc2ccc(Br)c(C)c2)s1 | inactive
O=C(c1ccc2c(c1)N(Cc1ccccc1)C(=O)c1ccccc1S2(=O)=O)N1CCC(Cc2ccccc2)CC1 | inactive
CC(=O)Nc1cccc(Oc2cc(C#N)c(C#N)cc2N2CCOCC2)c1 | inactive
COCc1ccc(CN2CCC(Oc3ccc(C(=O)NCc4ccccn4)cc3)CC2)o1 | inactive
COc1ccc(NC(=S)NCC2CCN(c3ccc(OC)cc3)C2)cc1 (configuration not stated) | 31.6 µM (active)
Cc1cccc(N(C)C(=O)CS(=O)(=O)c2cccc3nsnc23)c1 | inactive
O=C(c1ccccc1F)N1CCC(c2nc3c(nnn3Cc3cccc(F)c3)c(=O)[nH]2)CC1 | inactive
CC(C)(C)OC(=O)N1CCC(c2c(C(=O)N3CCc4ccccc4C3)cnn2-c2ccc(F)cc2)CC1 | inactive
S=C(NCCc1ccccc1)NCC1CCCO1 (configuration not stated) | inactive
Nc1nnnn1/N=C/c1cccs1 | inactive
COc1cccc(CNC(=O)c2ccc3c(c2)sc2nc(-c4cccc(OC)c4)cn23)c1 | inactive

SMILES | Potency
Cc1cccc(N2CCN(C(=O)CCSCc3ccccc3F)CC2)c1C | inactive
COC(=O)c1cccc(NC(=O)c2cccc(N3C(=O)CCC3=O)c2)c1 | inactive
O=C1c2ccccc2C(=O)c2c1cccc2N1CCN(Cc2ccccc2)CC1 | 5.01 µM (active)
COc1ccc(C)cc1-n1c(-c2ccc(C)cc2)cc2c1CC(C)(C)CC2=O | inactive
COc1ccc(-c2cn3ccc(C)cc3n2)cc1 | inactive
O=C(CN1CCCCCC1)NCCN1C(=O)S/C(=C\c2ccccc2Cl)C1=O | inactive
COC(=O)c1scc(-c2ccccc2)c1S(=O)(=O)Nc1ccccc1 | inactive
Cc1cc(C)c(OCC(=O)N/N=C/c2ccco2)c(C)c1 | inactive
COc1cccc(OC)c1OCCN1CCN(C(=O)c2ccco2)CC1 | inactive
Nc1scc[n+]1Cc1cccc2cccnc12 | inactive
COc1ccc(/C=N/OCC(=O)N(Cc2ccccc2)c2ccccc2C(=O)O)cc1 | inactive
C=CCc1cc(C)ccc1OCCCn1ccnc1 | 31.6 µM (active)
O=C(O)c1ccc(-n2cccc2)cc1O | 56.2 µM (active)
COC(=O)c1ccccc1NC(=O)Cn1c(=O)cc(C)c2c(C)nn(-c3cccc(Cl)c3C)c21 | inactive
CCN1CCN(CCCNC(=O)c2cnn(-c3ccc(C)cc3C)c2C2CCN(C(=O)OC(C)(C)C)CC2)CC1 | inactive
CN(C)c1nc(-c2cccnc2)nc(-c2ccc(Cl)cc2)c1C#N | inactive
Cc1ccc(/C=N/NC(=O)C2=NNC(c3ccccc3)(c3ccccc3)C2)c(O)c1 | inactive
CC1=C(c2ccc(C)c(C)c2)S(=O)(=O)NC1=NCc1ccccc1Cl | inactive
O=C(CC(NCc1cccnc1)C(=O)O)Nc1ccc(O)cc1 (configuration not stated) | inactive
O=c1c2c3c(sc2n(CCN2CCCC2)c(=O)n1Cc1ccccc1)CCCCC3 | 89.1 µM (active)
Cc1cccc(NC(=O)CSc2nc3c([nH]c4ccccc43)c(=O)n2-c2cc(C)cc(C)c2)c1 | inactive
N#C/C(=C\c1ccc(O)c(O)c1)C(=O)NCc1ccccc1 | 12.6 µM (active)
COc1ccc2c(c1OC)C(=O)N(c1ccc(O)cc1)C2 | inactive
CC(C)(C)NC(=O)C(=O)NN=C1CCCCCCC1 | inactive
COc1ccc2c3c(c(=O)oc2c1OCC(=O)C(C)(C)C)CCCC3 | 79.4 µM (active)

SMILES | Potency
Cc1ccc(C2c3[nH]c4ccccc4c3CCN2C(=O)c2cccc(C)c2)cc1 (configuration not stated) | inactive
COc1ccc(/C(O)=C2/C(=O)C(=O)N(CCCN(C)C)C2c2ccccc2)cc1OC (configuration not stated) | inactive
Cc1cc2c(cc1C)C(c1cccc(OC(C)C)c1)CC(=O)N2 (configuration not stated) | inactive
COc1ccc(NC(=O)Nc2cccc(-c3noc(C)n3)c2)cc1 | inactive
CCc1ccc(NC(=O)CN2CCSc3ccc(S(=O)(=O)N4CCCC4)cc32)cc1 | inactive
CN1/C(=C\C=C2\N=C(c3ccc(F)cc3)OC2=O)C(C)(C)c2ccccc21 | 50.1 µM (active)
Cc1ccc(N2CC(c3nnc(Cc4ccccc4Cl)o3)CC2=O)cc1 (configuration not stated) | inactive
CC1CCN(CC(O)COc2ccc(C(=O)c3ccccc3)cc2)CC1 (configuration not stated) | inactive
COc1ccc(C(=O)NCCCN2CCOCC2)cc1Br | inactive
N/C(=N\OC(=O)c1ccc([N+](=O)[O-])cc1)c1ccccn1 | inactive
Cc1cccc(C)c1Nc1c(-c2ccccc2O)nc2ncccn12 | inactive
CC1Cc2ccccc2N1CC(=O)Nc1ccc(S(N)(=O)=O)cc1 (configuration not stated) | 79.4 µM (active)
CCCOc1ccccc1C1CC(=O)Nc2cc3c(cc21)OCO3 (configuration not stated) | 28.2 µM (active)
Cc1cccc(CC(=O)N2CC(=O)Nc3ccc(F)cc3C2c2ccccc2)c1 (configuration not stated) | inactive
CCOc1cccc(CC(=O)N2CCc3c([nH]c4ccccc34)C2c2ccc(OC)cc2)c1OCC (configuration not stated) | inactive
Cc1cn(C)c(CC(=O)NCc2ccc(Cl)cc2)c1C(=O)O | inactive
Cc1ccc(Cl)cc1NC(=O)/C(C#N)=C\c1cn(Cc2ccc(F)cc2)c2ccccc12 | inactive
CCc1nc2ccc(C(=O)N3CCN(c4cc(Cl)ccc4C)CC3)cc2nc1CC | inactive
COc1ccc(-c2nnc(SCC(=O)Nc3ccccc3C)o2)cc1OC | inactive
CC1=NN(Cc2ccccc2)C(=O)/C1=C/c1ccc(N(C)C)cc1 | 2 µM (active)
COc1ccc(/C=C(/CC(=O)Nc2ccc(C)cc2)c2nc3ccccc3s2)cc1 | inactive
COc1ccc2c(c1)C=C(C(=O)NCc1cc(Br)ccc1OC)CO2 | inactive
CC1CC(C)CN(S(=O)(=O)c2cccc3nonc23)C1 (configuration not stated) | inactive
COc1ccc(/C=C2/SC(=O)N(CCCCCC(=O)Nc3ccccc3C(=O)O)C2=S)cc1 | 56.2 µM (active)
Cc1cc(C)nc(N/N=C/c2c(CO)cnc(C)c2O)n1 | 79.4 µM (active)

SMILES | Potency
COc1ccc(-c2nc3ccccc3c(=O)n2CCc2ccc(O)cc2)cc1 | inactive
COc1ccc(C(=O)NCC(c2ccc(N(C)C)cc2)N2CCc3ccccc32)c(OC)c1 (configuration not stated) | inactive
COCC(C)NS(=O)(=O)c1ccc(N2CCCCS2(=O)=O)cc1 (configuration not stated) | inactive
Cc1cc(=O)n(C)c(=O)n1CCCNc1ccccc1 | 50.1 µM (active)
CCOc1ccc(S(=O)(=O)N2CCCCCC2)c2ccccc12 | inactive
CCOc1ccc(CNC(=O)C2CCCN(S(=O)(=O)N(CC)c3ccc(OCC)cc3)C2)cc1 (configuration not stated) | inactive
Cc1cccc(C(=O)Nc2ccc(-c3nc4ncccc4o3)cc2C)c1 | inactive
CCCCc1nnc(NC(=O)CSc2nc(C)cc(=O)[nH]2)s1 | inactive
Cc1cccc(C(CC(=O)NCC2(c3ccccc3)CCCC2)c2ccccc2)c1O (configuration not stated) | inactive
CCOC(=O)N1CCN(CC(=O)Nc2ccc(F)cc2)CC1 | inactive
Cc1ccc(NC(=O)CNCc2ccccn2)cc1S(=O)(=O)N(C)C | 25.1 µM (active)
O=C(NCCN1C(=O)C2C3C=CC(C3)C2C1=O)Nc1ccccn1 (configuration not stated) | inactive
O=C(c1cccs1)N(C(=O)c1cccs1)c1ccccn1 | inactive
CCOc1cc(C)c(S(=O)(=O)NCc2ccccn2)cc1C | inactive
CCOc1ccc(-c2nonc2NC(=O)c2oc3ccc(CC)cc3c2C)cc1 | inactive
CC(C)c1cc(CN2CCOCC2)cc(C(C)C)c1O | inactive
COc1ccc(NC(=O)CN(C)C(=O)c2cc(-c3ccc(C)o3)nc3ccccc23)cc1 | inactive
COC(=O)c1ccc(-c2c(-c3ccccc3)ncc3cc(OC)c(OC)cc23)cc1 | 56.2 µM (active)
O=[N+]([O-])c1ccc(N2CCN(c3ccc(O)cc3)CC2)c(Cl)c1 | 20 µM (active)
Cc1ccc(C)c(Cn2c(CCCNC(=O)C3CCCCC3)nc3ccccc32)c1 | inactive
O=C(CNC(=O)C1COc2ccccc2O1)N/N=C/c1cc(Br)c(O)c(Br)c1 (configuration not stated) | inactive
COc1ccccc1CNC(=O)CCCCn1c(=O)c2ccccc2n(CC(=O)Nc2cc(Cl)ccc2C)c1=O | inactive
